Test results taken from PubChem BioAssay.
Values without a mark were called inactive. The source made the active and inactive calls. Cut-off read from the data, not from the text of the source: active = inhibition above about 28%; inactive = the rest.

test: StAR promoter reporter inhibitors, counter-screen for LRH-1 inverse agonist project, cell-based, luminescence, high throughput (AID 651611); settings: StAR promoter luciferase reporter counterscreen, at 3.6 µM, active compounds read high

Row | SMILES | inhibition
1 | O=C(COC(=O)c1ccccc1O)Nc1ccc(N2CCOCC2)cc1 | 0.71%
2 | O=C(CN1C(=O)NC2(CCCCCC2)C1=O)Nc1ccc([N+](=O)[O-])cc1 | 25.1%
3 | CC1CCCC(C)N1C(=O)COC(=O)Cc1ccc(Cl)cc1 (stereo not drawn) | -5.45%
4 | CC(=O)CSc1nc(N)c(C#N)c(-c2cccs2)c1C#N | 31.5% (active)
5 | Cc1cccc(NC(=O)COC(=O)c2cccs2)c1C | 0.76%
6 | Cc1cc([N+](=O)[O-])ccc1NC(=O)CSc1nnc(C)n1C | -1.6%
7 | COc1ccc(OC)c(C2NC(=O)c3sc(=S)n(-c4ccccc4)c3N2)c1 (stereo not drawn) | 10.5%
8 | CN(C)c1ccc(CN(C(=O)C2COc3ccccc3O2)C2CCS(=O)(=O)C2)cc1 (stereo not drawn) | 3.73%
9 | COc1ccc(CCNC(=O)COC(=O)C23CC4CC(CC(Br)(C4)C2)C3)cc1 | 4.42%
10 | CN(CCC#N)Cc1cc(=O)oc2ccc3ccccc3c12 | 13.8%
11 | O=[N+]([O-])c1ccc(N2CCCC2)nc1N1CCCC1 | 11.1%
12 | O=c1c2ccccc2ncn1Cc1ccco1 | 1.6%
13 | Cc1cccc(OCC(=O)Nc2ccncc2)c1C | 6.9%
14 | O=C(COC(=O)c1cccc(O)c1)Nc1ccc(N2CCOCC2)cc1 | 13.6%
15 | CCOc1ccc(NC(=O)CSc2nnc(C(C)C)n2CC)cc1 | 0.92%
16 | O=[N+]([O-])c1ccc(N2CCCC2)cc1NC1CC1 | 0.53%
17 | O=C(Nc1ccc2[nH]c(=O)[nH]c2c1)c1ccc([N+](=O)[O-])o1 | 7.96%
18 | NC(=O)C1CCN(C(=O)COc2ccc3c4c(c(=O)oc3c2)CCC4)CC1 | 5.21%
19 | O=C(C(Cl)c1ccccc1)N1CCOCC1 (stereo not drawn) | 5.9%
20 | CC(=O)N1CCc2c(sc(NC(=O)CCS(=O)(=O)c3ccccc3)c2C#N)C1 | -5.27%
21 | Cc1ccc(NC(=O)CSc2nc3[nH]c(=O)cc(O)c3s2)c(Br)c1 | 5.79%
22 | CC(=O)N1CCc2c(sc(NC(=O)CCS(=O)(=O)c3ccc(C)cc3)c2C#N)C1 | 11.7%
23 | CCOc1ccc(NC(=O)COC(=O)COc2cccc3c2OC(C)(C)C3)cc1 | 1.8%
